Measurements published in PubChem BioAssay.
The source made the active and inactive calls.

Columns and labels:
[1] = optical density shifts of acrAB sulA E. coli – strain DRC41, OD650, 48 h, E. coli filamentation inducer project, primary screen (AID 1152); settings: higher = more signal, called active from +8 up or from −8 down;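 also: E. coli MC1000 strain DRC41 lacking acrAB efflux pump and sulA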
[2] = probe aLefty1 binding on compound microarray – biochemical, small-molecule microarray, 635/667 nm fluorescence, primary screen (AID 1153); settings: higher = more signal;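 also: score merges spot fluorescence with signal-to-noise ratio from the scanned slide images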
[3] = plasmodial surface anion channel blockers, osmotic lysis – cell-based, P. falciparum Indochina, OD700, 1 h, primary screen (AID 1154); settings: P. falciparum Indochina infected RBC osmotic lysis, higher = more signal, called active from +8 up or from −8 down
[4] = plasmodial surface anion channel blockers, osmotic lysis – cell-based, P. falciparum Indochina, OD700, 2 h, primary screen (AID 1155);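 also: lysis reports solute entry through the parasite surface anion channel PSAC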; settings: P. falciparum Indochina infected erythrocytes, higher = more signal, called active from +8 up or from −8 down
[5] = changes in parasitized red cell lysis, either direction – P. falciparum Indochina, OD700, 3 h, PSAC antagonist project, primary screen (AID 1156); settings: P. falciparum-infected erythrocytes, osmotic lysis, higher = more signal, called active from +8 up or from −8 down
[6] = plasmodial surface anion channel blockers, osmotic lysis – cell-based, P. falciparum Indochina, OD700, 18 h, primary screen (AID 1157); settings: P. falciparum Indochina infected erythrocytes, osmotic lysis OD700, 18 h; higher = more signal, called active from +8 up or from −8 down
[7] = S6 kinase pathway phospho-S6 level changes – cell-based, A549, cytoblot, luminescence, serum-stimulated, primary screen (AID 1158); settings: 5 h, higher = more signal;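 also: serum-stimulated A549 lung adenocarcinoma cells; signal is phosphorylated S6 detected by cytoblot immunostaining with HRP secondary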
[8] = target: NADPH oxidase 2 (Homo sapiens) (UniProt P04839); experiment: compounds shifting NOX2 Amplex Red fluorescence – cell-based, HEK293-NOX2, PMA-stimulated, NOX inhibitor project, primary screen (AID 1159); settings: 45 min, higher = more signal, called active from +8 up or from −8 down; also: test concentration not given here
[9] = target: NADPH oxidase 4 (Homo sapiens) (UniProt Q9NPH5); experiment: compounds shifting NOX4 Amplex Red fluorescence – cell-based, HEK293-NOX4, tetracycline-induced, NOX inhibitor project, primary screen (AID 1160); settings: HEK293-NOX4, Amplex Red H2O2 fluorescence, 45 min; higher = more signal, called active from +8 up or from −8 down
[10] = target: NADPH oxidase 5 (Homo sapiens) (UniProt Q96PH1); experiment: compounds shifting NOX5 Amplex Red fluorescence – cell-based, HEK293-NOX5, NOX inhibitor project, primary screen (AID 1161); settings: HEK293-NOX5, ionomycin, 45 min, higher = more signal
[11] = compound effects on lung adenocarcinoma cell viability – A549, calcein-AM fluorescence, 48 h, basal, profiling panel (AID 1162); settings: higher = more signal; also: test concentration not given here
[12] = compound effects on differentiated 3T3-L1 adipocyte viability – cell-based, 3T3-L1 adipocytes, calcein-AM fluorescence, 48 h, basal, profiling panel (AID 1163); settings: 3T3-L1 adipocytes viability, higher = more signal; also: test concentration not given here
[13] = compound effects on hepatocellular carcinoma cell viability – HepG2, calcein-AM fluorescence, 48 h, basal, profiling panel (AID 1164); settings: higher = more signal; also: test concentration not given here
[14] = compound effects on multiple myeloma cell viability – MM1S, calcein-AM fluorescence, 48 h, basal, profiling panel (AID 1165); settings: higher = more signal;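 also: viability of MM1S multiple myeloma cells under basal unstimulated conditions; test concentration not given here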
[15] = calcein-AM signal in unstimulated myeloma cells – cell-based, calcein-AM fluorescence, 48 h, PK04 Diversity Set, profiling panel (AID 1166); settings: RPMI8226 myeloma viability, higher = more signal;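 also: cells grown under basal conditions without added stimulus; test concentration not given here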
[16] = JC-1 mitochondrial signal, unstimulated HepG2 cells – cell-based, JC-1 fluorescence, 24 h, 100 nL compound, profiling panel (AID 1167); settings: HepG2 mitochondrial potential, higher = more signal; also: test concentration not given here
[17] = JC-1 mitochondrial signal, unstimulated adipocytes – cell-based, JC-1 fluorescence, 3T3-L1 adipocytes, 24 h, 100 nL compound, profiling panel (AID 1168); settings: JC-1 mitochondrial fluorescence, higher = more signal, called active from +8 up or from −8 down; also: test concentration not given here
[18] = JC-1 mitochondrial signal, unstimulated myeloma cells – cell-based, JC-1 fluorescence, RPMI8226, 24 h, 100 nL compound, profiling panel (AID 1169); settings: JC-1 mitochondrial potential fluorescence, higher = more signal; also: test concentration not given here
[19] = JC-1 mitochondrial signal, unstimulated MM1S myeloma – cell-based, JC-1 fluorescence, 24 h, 100 nL compound, profiling panel (AID 1170); settings: MM1S mitochondrial potential, higher = more signal; also: test concentration not given here
[20] = resazurin metabolic signal in A549 cells – cell-based, resazurin fluorescence, 24 h, PK04 Diversity Set, profiling panel (AID 1171); settings: A549 viability, higher = more signal, called active from +8 up or from −8 down; also: test concentration not given here

NADPH oxidase 4 (Homo sapiens), sequence (Q9NPH5 whole entry, looked up): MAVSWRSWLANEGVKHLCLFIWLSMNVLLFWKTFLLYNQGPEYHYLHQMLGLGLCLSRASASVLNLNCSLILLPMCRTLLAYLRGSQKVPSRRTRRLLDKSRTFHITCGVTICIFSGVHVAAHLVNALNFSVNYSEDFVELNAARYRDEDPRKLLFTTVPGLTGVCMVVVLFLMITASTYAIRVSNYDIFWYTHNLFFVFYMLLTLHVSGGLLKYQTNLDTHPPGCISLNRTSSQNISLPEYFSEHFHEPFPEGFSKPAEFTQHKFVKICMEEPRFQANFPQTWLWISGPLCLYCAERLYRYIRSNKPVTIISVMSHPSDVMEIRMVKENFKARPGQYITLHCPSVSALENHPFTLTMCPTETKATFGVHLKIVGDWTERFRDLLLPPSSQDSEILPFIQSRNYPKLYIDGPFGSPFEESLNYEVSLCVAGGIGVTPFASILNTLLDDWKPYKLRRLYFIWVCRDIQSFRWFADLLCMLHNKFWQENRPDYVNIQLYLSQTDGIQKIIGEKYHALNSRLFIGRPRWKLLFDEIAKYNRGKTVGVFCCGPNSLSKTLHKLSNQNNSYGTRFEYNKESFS
NADPH oxidase 2 (Homo sapiens), sequence (P04839 whole entry, looked up): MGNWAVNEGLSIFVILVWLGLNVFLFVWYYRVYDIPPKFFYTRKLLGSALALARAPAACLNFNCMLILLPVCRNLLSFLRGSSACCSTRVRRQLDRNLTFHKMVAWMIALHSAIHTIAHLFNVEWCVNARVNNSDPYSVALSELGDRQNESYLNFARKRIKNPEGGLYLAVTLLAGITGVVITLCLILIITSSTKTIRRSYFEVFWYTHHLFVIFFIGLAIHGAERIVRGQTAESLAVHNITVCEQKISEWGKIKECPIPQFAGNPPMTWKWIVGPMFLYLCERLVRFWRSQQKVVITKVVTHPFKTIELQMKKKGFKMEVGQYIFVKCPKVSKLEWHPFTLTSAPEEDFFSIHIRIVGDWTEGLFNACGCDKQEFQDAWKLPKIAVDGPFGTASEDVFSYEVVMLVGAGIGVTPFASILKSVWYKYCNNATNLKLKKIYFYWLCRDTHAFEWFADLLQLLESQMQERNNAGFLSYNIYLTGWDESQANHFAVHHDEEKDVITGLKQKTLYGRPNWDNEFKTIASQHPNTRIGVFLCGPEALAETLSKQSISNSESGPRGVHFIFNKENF
NADPH oxidase 5 (Homo sapiens), sequence (Q96PH1 whole entry, looked up): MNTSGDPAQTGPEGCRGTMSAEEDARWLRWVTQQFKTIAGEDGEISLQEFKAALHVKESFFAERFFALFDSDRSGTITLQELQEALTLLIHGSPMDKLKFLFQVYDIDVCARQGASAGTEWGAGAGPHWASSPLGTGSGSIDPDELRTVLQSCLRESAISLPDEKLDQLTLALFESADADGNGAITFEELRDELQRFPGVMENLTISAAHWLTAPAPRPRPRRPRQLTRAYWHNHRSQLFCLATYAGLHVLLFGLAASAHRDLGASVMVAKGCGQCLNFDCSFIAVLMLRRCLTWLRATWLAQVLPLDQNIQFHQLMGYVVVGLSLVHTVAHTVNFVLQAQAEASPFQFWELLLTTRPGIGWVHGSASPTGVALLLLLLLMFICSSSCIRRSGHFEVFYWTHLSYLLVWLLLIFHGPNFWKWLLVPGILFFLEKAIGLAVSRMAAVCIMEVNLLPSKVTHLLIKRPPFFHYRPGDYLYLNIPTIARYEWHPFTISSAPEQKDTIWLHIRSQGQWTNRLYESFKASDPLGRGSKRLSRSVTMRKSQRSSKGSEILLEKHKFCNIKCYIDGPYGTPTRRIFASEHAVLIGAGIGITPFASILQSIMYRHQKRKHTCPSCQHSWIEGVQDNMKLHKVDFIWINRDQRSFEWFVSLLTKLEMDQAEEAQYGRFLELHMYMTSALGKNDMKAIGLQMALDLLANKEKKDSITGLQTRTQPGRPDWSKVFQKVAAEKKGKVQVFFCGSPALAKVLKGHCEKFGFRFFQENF

SMILES | z-score [1] | composite z-score [2] | z-score [3] | z-score [4] | z-score [5] | z-score [6] | z-score [7] | z-score [8] | z-score [9] | z-score [10] | z-score [11] | z-score [12] | z-score [13] | z-score [14] | z-score [15] | z-score [16] | z-score [17] | z-score [18] | z-score [19] | z-score [20]
C=C(CCCC)/C(=C/C[C@@H](OC(C)=O)c1ccccc1OCCO)c1cc(C(=O)OC)ccc1OC | 0.725 (inactive) | -0.239 | 27.1 (active) | 11.2 (active) | 2.14 (inactive) | 1.71 (inactive) | -0.733 | 1.27 (inactive) | 0.282 (inactive) | -1.36 | 1.83 | 0.109 | 0.741 | -2.54 | -0.354 | 1.75 | 0.478 (inactive) | -0.118 | 0.234 | 0.873 (inactive)
[N-]=[N+]=Nc1ccccc1C[C@]1(C(=O)N2CCCCC2)COC(c2ccc(OCCCO)cc2)=N1 | 0.891 (inactive) | 0.371 | 23.1 (active) | 9.64 (active) | 3.34 (inactive) | 1.77 (inactive) | -0.391 | -4.46 (inactive) | -0.826 (inactive) | -1.79 | -0.611 | 0.761 | -0.328 | -3.52 | -4.33 | -0.676 | 0.00722 (inactive) | -1.3 | -2.03 | 1.85 (inactive)
COCCOC(=O)N1C(=O)[C@@]2(c3cc(C#CCCO)ccc31)[C@H](c1ccc(OCCO)cc1)N1[C@H](c3ccccc3)[C@H](c3ccccc3)OC(=O)[C@H]1[C@@H]2C(N)=O | 0.391 (inactive) | 0.0329 | 12.1 (active) | 2.16 (inactive) | 0.136 (inactive) | 0.932 (inactive) | -0.296 | 1.93 (inactive) | -0.511 (inactive) | 0.419 | 0.617 | 0.435 | 1.35 | -0.109 | -0.804 | -0.72 | -0.456 (inactive) | -0.899 | -0.0462 | 0.215 (inactive)
COc1ccc(C#Cc2ccc3c(c2)[C@]2(C(=O)N3)[C@H](c3ccc(O)cc3)N3[C@H](c4ccccc4)[C@H](c4ccccc4)OC(=O)[C@H]3[C@@H]2C(=O)N2CCc3cc(OC)c(OC)cc3C2)cc1 | -0.291 (inactive) | 0.156 | 0.276 (inactive) | 0.312 (inactive) | -0.205 (inactive) | 0.196 (inactive) | -0.0494 | 1.12 (inactive) | 0.579 (inactive) | -0.568 | -0.258 | -0.817 | -0.0752 | -0.405 | -2.87 | -0.458 | 2.25 (inactive) | -0.727 | -0.418 | -0.565 (inactive)
COc1cc(CO)cc(I)c1O[C@H]1C=C(C(=O)NCCO)C[C@@H](N(C(=O)c2cc3ccccc3oc2=O)C2CCCCCC2)[C@@H]1O | 1.07 (inactive) | -0.0646 | 4.63 (inactive) | -0.78 (inactive) | 1.19 (inactive) | -1.9 (inactive) | 1.95 | 0.202 (inactive) | 0.881 (inactive) | 1.2 | 0.062 | 1.54 | 1.11 | 0.443 | -0.704 | -1.63 | -1.51 (inactive) | -0.27 | -1.21 | 0.0258 (inactive)
C=CCN1C(=O)[C@]2(Cc3ccccc3)N=C(c3ccc(OCCCO)cc3)O[C@@H]2c2ccccc21 | 0.567 (inactive) | 0.43 | 33.1 (active) | 30.1 (active) | 2.14 (inactive) | 10.2 (active) | -0.204 | -1.78 (inactive) | 0.46 (inactive) | 1.07 | 0.0386 | 0.146 | -1.62 | -3.02 | -3.91 | 0.822 | 2.21 (inactive) | -1.21 | -2.81 | -2.28 (inactive)
COCCOC(=O)N1C(=O)[C@@]2(c3cc(C#CC4=CCCCC4)ccc31)[C@H](C(N)=O)[C@H]1C(=O)O[C@H](c3ccccc3)[C@H](c3ccccc3)N1[C@@H]2c1ccc(O)cc1 | 1.04 (inactive) | 0.148 | 1.19 (inactive) | -0.933 (inactive) | 0.161 (inactive) | -1.13 (inactive) | 2.41 | 1.11 (inactive) | 0.563 (inactive) | 2.76 | 0.282 | 0.326 | 0.581 | -3.07 | -4.54 | -1.89 | 1.1 (inactive) | -1.22 | -0.992 | -1.77 (inactive)
C=CC[C@@]1(C(=O)N2CCCCC2)N=C(c2ccc(OCCCO)cc2)O[C@@H]1c1ccccc1CN=[N+]=[N-] | 0.279 (inactive) | 0.393 | 26 (active) | 16 (active) | 2.79 (inactive) | 1.04 (inactive) | 1.32 | -0.935 (inactive) | 1.43 (inactive) | 1.05 | -0.933 | 0.952 | 0.192 | -1.09 | -3.66 | 1.47 | -0.307 (inactive) | -1.01 | -0.18 | -1.5 (inactive)
COC(=O)c1c2oc(c1C(=O)OC)C(=O)N[C@@H](C(C)C)Cn1cc(nn1)C1(CCCCC1)NC(=O)N[C@H](CO)CC2 | 2.15 (inactive) | -0.146 | 1.1 (inactive) | 0.782 (inactive) | 0.144 (inactive) | 0.36 (inactive) | 0.223 | 0.644 (inactive) | 0.758 (inactive) | -0.124 | 1.31 | -0.32 | 0.0744 | -0.11 | 0.823 | 1.62 | 0.024 (inactive) | -0.159 | 0.3 | 1.15 (inactive)
